# Test results: PubChem BioAssay (NCI)
# This is part of a sample that, as a whole, favours compounds with a hit. Of some 83,000 tested, about 20% had one in any assay.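 Results are percent growth after 48 hours of single-concentration exposure. 100 means growth as in untreated cells, lower positive values show inhibition; negative values down to -100 show cell death.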 Values without a mark were called inactive. Activity calls are given as the source filed them. How the source made its calls: active means growth percent below 10; inactive means the rest.
# How the values were obtained:
# Assay in all cases: NCI-60 one-dose screen, 48 h (100 = growth as untreated, 0 = no growth, -100 = all killed)
# Details in all cases: 10 µM unless noted
# T-47D breast = tested on: T-47D breast
# BT-549 breast = tested on: BT-549 breast
# SW-620 colon = tested on: SW-620 colon
# MCF7 breast = tested on: MCF7 breast
# HCT-116 colon = tested on: HCT-116 colon
# HCC-2998 colon = tested on: HCC-2998 colon
# KM12 colon = tested on: KM12 colon
# MDA-MB-435 melanoma = tested on: MDA-MB-435 melanoma
Compound,growth (T-47D breast),growth (BT-549 breast),growth (SW-620 colon),growth (MCF7 breast),growth (HCT-116 colon),growth (HCC-2998 colon),growth (KM12 colon),growth (MDA-MB-435 melanoma)
O=c1ccn(-c2ncnc3nc[nH]c23)cc1,84%,98.9%,96%,88%,96.5%,106%,91.8%,
CC12CCCC(CC(=O)c3[nH]c4ccccc4c31)C2 (stereo unspecified),24.1%,,22.2%,21.1%,22.7%,43.5%,26.7%,-46.9% (active)
COc1cccc(CC(C)=C(c2ccc(OCCN(C)C)cc2)c2ccc(OCCN(C)C)cc2)c1,-72.7% (active),72.2%,-61.6% (active),-55.7% (active),-74.3% (active),-15.3% (active),-1.23% (active),
NC(N)=N/N=C/c1ccc(-c2ccc(-c3cc(Cl)cc(Cl)c3)s2)cc1,28.8%,95.7%,-66.3% (active),-39.9% (active),-75.9% (active),-17.3% (active),-62.4% (active),
Nc1nc(Nc2cc(Cl)cc(Cl)c2)nn1S(=O)(=O)c1ccc2ccccc2c1,46%,90.7%,67.6%,32.8%,33.5%,68.3%,21.9%,
COc1ccc(C2C=C(c3ccc(OC)c(OC)c3)N=C3SC=C(C)N32)c(Br)c1 (stereo unspecified),98.3%,99%,109%,94.5%,105%,110%,107%,
C/C(=C\c1ccc(OCC(=O)O)c(Cl)c1Cl)[N+](=O)[O-],100%,,114%,103%,109%,97.1%,104%,106%
CC(C)(C)n1cc(-c2ccnc(NCCCNS(=O)(=O)c3ccc(C(F)(F)F)cc3)c2)c(-c2cccc(O)c2)n1,31.3%,,0.471% (active),,16.1%,-63% (active),-14.2% (active),32.2%
Clc1ccccc1-c1nc2ccccc2[nH]1,89.3%,,94.6%,82.8%,78.6%,70.9%,97.5%,103%
CC12CCC3C4(C)COC(c5ccccc5Cl)OC4CCC3(C)C1CC(C1=CCOC1=O)O2 (stereo unspecified),31.1%,,84.7%,46.6%,40.5%,77.4%,59.9%,54.2%
CC12CCC3C4(C)COC(c5ccco5)OC4CCC3(C)C1CC(C1=CCOC1=O)O2 (stereo unspecified),101%,,107%,98.9%,104%,105%,103%,103%
Oc1ccc2cc(Br)ccc2c1-c1c(O)ccc2cc(Br)ccc12,57.9%,,48.3%,37.1%,33.5%,56.5%,40%,63.1%
OCc1ncc(-c2ccccc2)s1,89.8%,,106%,102%,89.5%,79.6%,103%,108%
C=C1CCC2C3(C)COC(C)(C)OC3CCC2(C)C1C/C=C1/C(=O)OCC1Oc1ccccc1OC (stereo unspecified),54.3%,,21.4%,30.2%,73.3%,122%,97.9%,68.6%
COc1ccc(/C=C2/C(=O)NC(SCC(=O)N3CCN(c4cc5c(cc4F)c(=O)c(C(=O)O)cn5C4CC4)CC3)=NC2N)cc1OC (stereo unspecified),110%,,105%,98%,105%,99.7%,106%,104%
O=S(=O)(NCCCNc1nccc(-n2ccc3cccnc32)n1)c1cccc(C(F)(F)F)c1,99.6%,,108%,103%,105%,119%,98%,108%
COc1ccc(-c2cc(-c3ccccc3)nc(SCCCC(=O)NO)n2)cc1OC,2.62% (active),,12.5%,,5.58% (active),34.7%,13.1%,9.02% (active)
COc1ccc(S(=O)(=O)n2ccc(-c3ccc4c(c3)CCC(C)(C)O4)n2)cc1OC,43.7%,,79.9%,64.3%,61.5%,78.9%,71.4%,79.6%
CC(C)(C)N1CCC1C(N)=O (stereo unspecified),99.5%,,97.7%,104%,77.4%,47%,99.2%,103%
